Assay results published in PubChem BioAssay (Tox21).
Results filed as inconclusive are left out. Calls of active or inactive are those of the source. Unless noted, calls come from the whole dose curve; as a rule, active = well fitted curve in the direction sought with a large enough effect in the repeat runs; inconclusive = weak or mixed curves; inactive = no such curve, though single readings can be large; an effect the other way counts as inactive or inconclusive.

Tests used:
[1] = qHTS assay for small molecule agonists of the p53 signaling pathway (AID 651631; calls by dose curve; note: nearly all actives have a fitted effect of over 15% in size)
Summary of the method: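 Fluorescence intensity from cleaved LiveBLAzer B/G substrate (2 h, room temperature) served as the signal. Beforehand, HCT-116 reporter cells bearing p53 response elements were treated 16 h at 37 °C with DMSO-dissolved compounds.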

[2] = qHTS assay for small molecules that induce genotoxicity in human embryonic kidney cells expressing luciferase-tagged ATAD5 (AID 651632); note: nearly all actives have a fitted effect of over 15% in size
Summary of the method: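 Genotoxicity read-out via ATAD5-luciferase: HEK293T cells, 16 hr compound incubation at 37C, Amplite detection.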

[3] = qHTS assay for small molecule agonists of the p53 signaling pathway - cell viability (AID 651633; calls by dose curve;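 note: p53RE-bla HCT reporter cells with a stable beta-lactamase p53 reporter; nearly all actives have a fitted effect of over 30% in size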)
Summary of the method: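 p53RE-bla cells, seeded at 4,000 per well and rested 5 h at 37 C/5% CO2, received compounds in DMSO for 16 h at 37 C. CellTiter-Glo was then added, and luminescence was read after 30 min at room temperature to gauge cytotoxicity.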

[4] = qHTS assay for small molecules that induce genotoxicity in human embryonic kidney cells expressing luciferase-tagged ATAD5 - cell viability (AID 651634; calls by dose curve; note: nearly all actives have a fitted effect of over 25% in size; note: potency is the fitted concentration of half-maximal effect)
Summary of the method: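 Live-cell protease activity (CellTiter-Fluor, fluorescence) indicates viability. HEK293T cells with luciferase-tagged ATAD5; 15.5 hr compound treatment at 37C.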

[5] = qHTS assay for small molecule disruptors of the mitochondrial membrane potential - cell viability (AID 720634; calls by dose curve;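 note: human HepG2 liver cancer cells; nearly all actives have a fitted effect of over 20% in size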)
Summary of the method: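 Human hepatoma HepG2 cells were treated for 1 hr with test chemicals, then given m-MPI dye and CellTiter-Glo. Cell viability reflects luminescence proportional to cellular ATP.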

[6] = qHTS assay for small molecule disruptors of the mitochondrial membrane potential (AID 720635); note: potency is the fitted concentration of half-maximal effect
Summary of the method: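 HepG2 cells (2,000/well) attached overnight at 37C, then took compound for 1 hr at 37C, 5% CO2. Mito-MPS dye was added for 30 min; fluorescence was read at 490/535 nm (monomers) and 540/590 nm (aggregates).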

[7] = qHTS assay to test for compound auto fluorescence at 590 nm (red) in HepG2 cells (AID 720674)
Summary of the method: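 Compound auto-fluorescence is scored relative to Rose Bengal sodium, measured at 540/590 nm in live HepG2 cultures after 1 hr compound contact (37 C, 5% CO2).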

[8] = qHTS assay to test for compound auto fluorescence at 535 nm (green) in HepG2 cells (AID 720675)
[9] = qHTS assay to test for compound auto fluorescence at 460 nm (blue) in HEK293 cells (AID 720678)
Summary of the method: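 HEK293 cells (2,000/well, medium with 10% dialyzed FBS) attached 4-5 hr, then exposed to compound overnight at 37C, 5% CO2. Blue fluorescence read at 405/460 nm, with triamterene as reference fluorophore.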

[10] = qHTS assay to test for compound auto fluorescence at 590 nm (red) in HEK293 cells (AID 720679)
Summary of the method: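 HEK293 cells (2,000/well, 10% dialyzed FBS) attached 4-5 hr, then dosed with compound or DMSO and incubated overnight at 37C, 5% CO2. Red fluorescence read at 540/590 nm, Rose Bengal sodium as reference fluorophore.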

[11] = qHTS assay to test for compound auto fluorescence at 535 nm (green) in HEK293 cells (AID 720680)
[12] = qHTS assay to test for compound auto fluorescence at 460 nm (blue) in HEK293 cell free culture (AID 720681)
Summary of the method: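 Test compounds were pinned into cell-free culture medium (DMEM with 10% FBS) and fluorescence was read directly at Ex/Em 405/460 nm. Signals were expressed as fluorescence equivalents of triamterene, with DMSO vehicle as control.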

[13] = qHTS assay to test for compound auto fluorescence at 535 nm (green) in HEK293 cell free culture (AID 720682)
Summary of the method: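 Intrinsic compound fluorescence is measured in culture medium containing 10% FBS, with excitation at 485 nm and detection at 535 nm, referenced to fluorescein.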

[14] = qHTS assay to test for compound auto fluorescence at 590 nm (red) in HEK293 cell free culture (AID 720683)
Summary of the method: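 Tox21 10K library compounds were pinned into cell-free DMEM with 10% FBS and fluorescence was read at excitation 540 nm. Activity is expressed as Rose Bengal sodium equivalency.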

[15] = qHTS assay to test for compound auto fluorescence at 590 nm (red) in HepG2 cell free culture (AID 720684)
Summary of the method: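 Red fluorescence (540 nm excitation, 590 nm emission) was measured after compound transfer into cell-free MEM supplemented with 10% FBS. Values are equivalencies against Rose Bengal sodium.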

[16] = qHTS assay to test for compound auto fluorescence at 460 nm (blue) in HepG2 cell free culture (AID 720685)
Summary of the method: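 Compound (23 nL) or DMSO pinned into cell-free MEM with 10% FBS; blue fluorescence read at 405/460 nm excitation/emission, expressed as auto-fluorescence equivalency to triamterene.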

[17] = qHTS assay to test for compound auto fluorescence at 535 nm (green) in HepG2 cell free culture (AID 720686)
[18] = qHTS assay to test for compound auto fluorescence at 460 nm (blue) in HepG2 cells (AID 720687)
Summary of the method: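 Cells (2,000/well in MEM with 10% FBS) attached overnight at 37 C, then were exposed to compound or DMSO for 1 hr at 37 C, 5% CO2. Fluorescence read at Ex/Em 405/460 nm, expressed as triamterene-equivalent signal.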

[19] = molecular target: Glucocorticoid receptor (Homo sapiens) (UniProt P04150); experiment: qHTS assay to identify small molecule agonists of the glucocorticoid receptor (GR) signaling pathway (AID 720691; active = well fitted activation curve with a large enough effect in the signal ratio in the repeat runs, not every such curve was filed as active; the % refers to the signal ratio); details: GR-bla HeLa, beta-lactamase reporter ratio, 18 h; activation: at 62.4 µM (top of the series)
Summary of the method: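 Beta-lactamase reporter activity, read as fluorescence intensity, was measured in GR-bla HeLa cells exposed to compounds for 18 h at 37 C and then loaded with LiveBLAzer B/G FRET substrate for 2 h at room temperature.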

[20] = molecular target: Glucocorticoid receptor (Homo sapiens) (UniProt P04150); experiment: qHTS assay to identify small molecule antagonists of the glucocorticoid receptor (GR) signaling pathway (AID 720692; active = well fitted inhibition curve with a large enough effect in the signal ratio in the repeat runs, not every such curve was filed as active; the % refers to the signal ratio)
Summary of the method: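 Fluorescence from cleaved LiveBLAzer B/G FRET substrate reports GRE-driven beta-lactamase in HeLa cells; compounds are tested against 5 nM dexamethasone (final) over 18 h at 37 C, substrate incubation 2 h at room temperature.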

Measured: Potency

Sequence of Glucocorticoid receptor (Homo sapiens) (P04150 whole entry, looked up): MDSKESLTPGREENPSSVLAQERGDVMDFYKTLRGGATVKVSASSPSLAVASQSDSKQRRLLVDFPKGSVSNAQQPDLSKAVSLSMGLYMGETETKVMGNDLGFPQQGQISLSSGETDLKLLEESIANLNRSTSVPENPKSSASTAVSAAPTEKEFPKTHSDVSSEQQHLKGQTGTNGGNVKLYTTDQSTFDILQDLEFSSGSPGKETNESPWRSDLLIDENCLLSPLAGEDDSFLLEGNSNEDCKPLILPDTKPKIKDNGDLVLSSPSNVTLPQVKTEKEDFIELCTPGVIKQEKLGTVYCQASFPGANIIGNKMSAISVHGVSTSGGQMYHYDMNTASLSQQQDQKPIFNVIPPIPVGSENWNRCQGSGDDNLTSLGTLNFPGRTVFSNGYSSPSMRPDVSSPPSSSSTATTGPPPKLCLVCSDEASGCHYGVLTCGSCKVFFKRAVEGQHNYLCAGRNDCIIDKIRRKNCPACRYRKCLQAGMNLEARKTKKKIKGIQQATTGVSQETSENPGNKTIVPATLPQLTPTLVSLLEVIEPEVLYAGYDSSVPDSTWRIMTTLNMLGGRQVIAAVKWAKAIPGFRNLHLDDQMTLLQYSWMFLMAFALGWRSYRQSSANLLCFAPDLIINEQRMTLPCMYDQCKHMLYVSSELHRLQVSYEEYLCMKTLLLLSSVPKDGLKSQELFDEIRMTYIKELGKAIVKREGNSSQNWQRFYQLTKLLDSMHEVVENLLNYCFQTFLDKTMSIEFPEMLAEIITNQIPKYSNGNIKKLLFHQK

Nc1cc([N+](=O)[O-])ccc1O
active: [4] 24.3 µM | [6] 27.3 µM
inactive: all other assays above

c1c[nH]cn1
not listed: [11]
inactive: all other assays above

c1ccc2c(c1)ccc1ccccc12
active: [6] 59.5 µM
not listed: [9] | [11]
inactive: all other assays above

O=S(=O)(O)c1ccc2ccccc2c1
not listed: [11] | [19] | [20]
inactive: all other assays above

O=c1[nH]nnc2ccccc12
not listed: [8] | [11] | [19] | [20]
inactive: all other assays above

ON=C1CCCCC1
not listed: [20]
inactive: all other assays above

CN(C)CCCN
not listed: [9] | [20]
inactive: all other assays above

CCCCCCCC(=O)OC
not listed: [8] | [9] | [19] | [20]
inactive: all other assays above

Fc1ccc(Br)cc1
not listed: [8] | [9] | [11] | [20]
inactive: all other assays above

O=S1(=O)CC=CC1
inactive: all assays above

COc1ccc(Cl)cc1C(=O)NCCc1ccc(S(=O)(=O)NC(=O)NC2CCCCC2)cc1
not listed: [6] | [19] | [20]
inactive: all other assays above

Cc1ccc(N(C)C)cc1
not listed: [8]
inactive: all other assays above

C[C@H]1C[C@H]2[C@@H]3CCC4=CC(=O)C=C[C@]4(C)[C@@]3(F)[C@@H](O)C[C@]2(C)[C@@]1(O)C(=O)CO
not listed: [8] | [9] | [11] | [19] | [20]
inactive: all other assays above

c1ccc(OCCOc2ccccc2)cc1
active: [6] 24.3 µM
inactive: all other assays above

C[Si](O[Si](C)(C)C)O[Si](C)(C)C
not listed: [9] | [20]
inactive: all other assays above

O=c1[nH]c(=O)n([C@H]2C[C@H](O)[C@@H](CO)O2)cc1Br
not listed: [8] | [11] | [19] | [20]
inactive: all other assays above
